In ChEMBL document CHEMBL4513216, “Probing the Open Global Health Chemical Diversity Library for Multistage-Active Starting Points for Next-Generation Antimalarials” (ACS Infect Dis, 2020):
Among all 65,000 compounds or so, about 2,100 (3.2%) showed an effect of 50% or more. The median lay at about -52%. Shown is part of a subset that was picked to be rich in strong results.

test system: Plasmodium falciparum; experiment: Screen against P. falciparum Asexual Blood Stage (ABS), at 5uM; assay type: functional, Dd2; settings: tested at 5 uM

Row | SMILES | INHIBITION [%]
1 | N[C@H]1CN(S(=O)(=O)c2ccccc2)C[C@@H]1C1CC1 | -0.57
2 | c1ccc(OC2CCCC2)c(CNC2CCc3ncnn3C2)c1 (stereo not drawn) | 20.5
3 | CC(C)(C)n1ncc2c1CCCC2NCc1cccc2c1OCCO2 (stereo not drawn) | 61.5
4 | Cc1ccc2cccc(S(=O)(=O)N(C)CC3CCN(C)CC3)c2n1 | 58.6
5 | COCCN(CC1CCCN(C2Cc3ccccc3C2)C1)C(=O)CO (stereo not drawn) | 59.9
6 | Cc1cccc(C(=O)NC(CN2CCCC2=O)c2ccccc2)n1 (stereo not drawn) | -161
7 | NCC1Cc2cc(-c3cnccn3)cc(Cl)c2O1 (stereo not drawn) | -13.4
8 | Cc1csc2ncnc(N3CCC(Cn4cc(C(C)(C)N)nn4)CC3)c12 | 35
9 | Cc1cnn(CC(C)NCc2c(C)nn(Cc3ccccc3)c2C)c1 (stereo not drawn) | 50.7
10 | CCCc1cncnc1N1CCC2(CCC(=O)N(C3CCCC3)C2)CC1 | 29.3
11 | CC(C)NC(=O)C1CCN(C(C)C(=O)N2CCc3sccc3C2)CC1 (stereo not drawn) | -14.7
12 | O=C(C1CCOC1)N1CCC2(CCN(Cc3nccs3)CC2)CC1 (stereo not drawn) | -146
13 | c1ccc(CCNC2CCc3ncnn3C2)nc1 (stereo not drawn) | -209
14 | O=C1CC(c2cccnc2)c2c(sc3c2CCCC3)N1 (stereo not drawn) | 29.8
15 | OC(c1ccccc1)C1CCN(Cc2csc(-c3ncccn3)n2)CC1 (stereo not drawn) | -49.1
16 | CC(C)C(=O)NCCC(=O)N1CCN(c2ccccn2)CC1 | -172
17 | CN(CC1CCCO1)c1nc(-c2cccnc2)nc2c1CCNCC2 (stereo not drawn) | -40
18 | CC(O)(CN1CCN(CCO)CC1)c1cccc(C(F)(F)F)c1 (stereo not drawn) | 45.7
19 | Cn1c(CN2CCOCC2)cc(=O)c(O)c1CN1CCCC1 | -205
20 | Cc1csc(C(=O)N2CCC(O)(CN3CCc4ccccc4C3)C2)c1 (stereo not drawn) | -1.9
21 | Cc1ccccc1C(C(=O)NCCSC(F)(F)F)N(C)C (stereo not drawn) | 46.1
22 | c1cncc(COCc2nnc3n2CCN(Cc2ccco2)C3)c1 | -119
23 | Cc1nn(C)c(C)c1C1CCCN1C(=O)c1ccc2nnc(C)n2c1 (stereo not drawn) | -60.9
24 | c1cnc(N2CC3(CCN(C4CCOC4)CC3)c3ccccc32)nc1 (stereo not drawn) | -101
25 | Cc1[nH]c2ccc(CNc3cc(C(=O)NC(C)C)ccn3)cc2c1C | -115
26 | CC(=O)NCCNCc1cn(CCN2CCSCC2)nc1C | -18
27 | c1cnc(N2CCOC3(CCN(CC4CCCCC4)CC3)C2)nc1 | 57.2

Row | SMILES | INHIBITION [%]
28 | CS(=O)(=O)NC[C@H]1Cn2c(-c3ccc(Cl)cc3)cnc2CO1 | 57.1
29 | CN1C(=O)CCC12CCC(NCc1ccsc1)CC2 (stereo not drawn) | -30.4
30 | COc1ccc(NCC2(O)CCNCC2)cc1OC | -115
31 | O=C(c1ccoc1)N1CCO[C@]2(CCC[C@@H]2COCc2cccnc2)C1 | -54.6
32 | COc1ccccc1CN1C[C@@H]2COC[C@]2(COCc2ccncc2)C1 | 55.3
33 | Cc1noc(C)c1CNC(=O)N1CCC(OCC2CC2)CC1 | -65.8
34 | CCc1[nH]c2c(CNC(=O)C3CCN(C)C3)cc(C)cc2c1C (stereo not drawn) | -5.66
35 | CCCn1ncc(CN2C[C@@H]3CCCN3C[C@@H]2CCSC)c1C | 29.3
36 | c1ncn(Cc2nnc(C3CCN(CC4CC4)CC3)n2C2CC2)n1 | -88.1
37 | NC(=O)c1cn2cc(-c3ccccc3Cl)n(CC3CC3)c(=O)c2n1 | -27.5
38 | CCN1CCO[C@@H]2CN(C(=O)c3ccc4[nH]ccc4c3)CC[C@@H]2C1 | -49.2
39 | CCc1csc(C2CCCN(C(=O)c3ncccn3)C2)n1 (stereo not drawn) | -94
40 | Cc1ccc(C(=O)Nc2ccccc2F)n1C | -184
41 | COCCNC(=O)c1ccc2c(=O)n3c(nc2c1)CCCC3 | -68
42 | CCc1ccccc1OCCN1C[C@@H](NS(C)(=O)=O)[C@H](C(C)C)C1 | 45.2
43 | O=C(CCO)N1CCC2(CCc3ccc(-c4ccoc4)cc32)CC1 | -76.5
44 | CC(O)(CNC(=O)c1c(F)cccc1Cl)c1ccco1 (stereo not drawn) | -45.8
45 | CC(C)=CCCC1(C)C=Cc2c(cc(C)n(CCC(=O)O)c2=O)O1 (stereo not drawn) | -18.9
46 | CC(C)Oc1ccc(CN2CCC(c3n[nH]c4ncccc34)CC2)cc1 | -69.9
47 | Cc1cccc(N2CCOCC3(C2)CN(c2ccoc2)C(=O)CO3)n1 (stereo not drawn) | 66.9
48 | CN1CCN(C2CCN(Cc3nnc(C(C)(C)C)o3)CC2)C1=O | -117
49 | CCCN1CCC(NCc2ccncc2)CC1 | -47.1
50 | COc1ccccc1C(NCc1ccc(SC)cc1)c1nccn1C (stereo not drawn) | 69.7
51 | CC(C)=CCN1CCN(Cc2cc(C)c(O)c(C)c2)CC1CCO (stereo not drawn) | -36
52 | COc1ccc(Oc2nccc3occc23)cc1CN1CCCC1 | 61.8
53 | CCN(CC1CN(Cc2ccn(C(C)C)n2)CCO1)c1cccnn1 (stereo not drawn) | -94
